PubChem BioAssay AID1981 (Southern Research Specialized Biocontainment Screening …, 2009)
Hit rate of the full screen: of about 2,200 compounds, about 480 (22%) were called active. How the calls were made is not given here. A selection follows. Entries with a potency or affinity are not part of this list.

test: S. Typhimurium GFP fluorescence modified counterscreen for PhoP regulon inhibitor project dose response (AID 1981); details: 4 h; series mostly up to 150 µM

SMILES	outcome
CC1CN(C(=O)CCc2ccccc2)C(C)CN1C(=O)CCc1ccccc1 (centres undefined)	inactive
Cc1cccc(OCCSCc2nc3ccccc3[nH]2)c1	inactive
Cc1ccc(Cn2cnc3ccccc32)cc1	inactive
Cc1ccc(-c2nnc(SCC(=O)N3CCCc4ccccc43)n2N)cc1	inactive
Clc1ccc(-c2cnc3n2CCC3)cc1	inactive
O=[N+]([O-])c1ccc(N2CCN(CCOc3nonc3-c3ccccc3)CC2)c(Cl)c1	inactive
Cc1occc1C(=O)n1cnc2ccccc21	inactive
Nc1c(-c2ccccc2Cl)cnn1-c1cccc([N+](=O)[O-])c1	inactive
C=C(C)C1Cc2cc3ccc(=O)oc3cc2O1 (centres undefined)	inactive
CCOC(=O)C1=C(C)N(CCO)C(=O)NC1c1cccc(O)c1 (centres undefined)	inactive
O=c1c2ccccc2nnn1Cc1ccccn1	inactive
Cc1cc(C)c(C#N)c(SCC(O)CS(=O)(=O)Cc2ccccc2)n1 (centres undefined)	inactive
Cc1ccc(N=Nc2ccc(O)c(/C=N\NC(=O)c3ccc(N)cc3)c2)cc1C	inactive
C/C(=N\NC(=O)C1CC1c1ccccc1)c1cccc([N+](=O)[O-])c1 (centres undefined)	inactive
Cc1cc(/C=N/NC(=O)c2cccc([N+](=O)[O-])c2)c(C)n1-c1ccc(Cl)cc1Cl	inactive
Cc1cc(C(=O)N/N=C/c2cc(Br)cc(Br)c2OC(=O)c2ccccc2)n[nH]1	inactive
Nc1nnc(CC(=O)N/N=C\c2cc([N+](=O)[O-])ccc2O)s1	inactive
Cc1ccc2cccc(Oc3ncnc4scc(-c5ccccc5)c34)c2n1	inactive
CN(C)c1ccnc(-n2cccc2/C=N/OCc2ccccc2)c1C#N	inactive
COc1ccc(OC)c(NC(=O)c2cc3c(Cl)nc4ccccc4c3s2)c1	inactive
Cc1ccc(C)c(C(=O)NCc2ccncc2)c1	inactive
COc1ccc(CN=C2Nc3ccccc3CS2)cc1	inactive
O=c1c2cc(Br)ccc2nc(-c2ccccc2)n1O	inactive

SMILES	outcome
CN1CCCC(OC(=O)c2ccc(Cl)cc2)C1 (centres undefined)	inactive
NC(=S)c1cc2ccc(O)cc2oc1=O	inactive
OCCCNc1nc(-c2ccc(Cl)cc2)nnc1-c1ccc(Br)cc1	inactive
CCn1c(CNC(=O)COc2ccc(C(C)C)cc2)nnc1SCC(=O)Nc1ccccc1	inactive
FC(F)(F)c1cc(C(F)(F)F)c2ccc(Oc3ccccc3)nc2n1	inactive
Cc1cc(C)c2c(c1)NC(=O)C2(O)CC(=O)c1cccs1 (centres undefined)	inactive
CC(C)(C)NC(=O)CSc1nnc(-c2ccncc2)o1	inactive
COc1ccccc1/C=C1\CCCC2=C1Nc1nnnn1C2c1ccccc1OC (centres undefined)	inactive
O=[N+]([O-])c1ccc(NCCCNS(=O)(=O)c2ccccc2)c(Cl)c1	inactive
COC(=O)c1sccc1NC(=O)CSc1ccccc1NS(=O)(=O)c1ccc(Cl)cc1	inactive
CCC(C)C(NC(=O)OCc1ccccc1)C(=O)OCN1C(=O)c2ccccc2C1=O (centres undefined)	inactive
c1ccc(-c2ncnc3nc4n(c23)CCC4)cc1	inactive
CCn1nnc(-c2ccccc2NC(=O)c2ccc(-n3cnnn3)cc2)n1	inactive
Cc1cc(-c2csc(N)n2)c(C)n1C	inactive
COc1cc(NC(=O)Nc2cccc(Cl)c2)c(OC)cc1NC(=O)CN1CCCCC1	inactive
CN(C)CCNc1nc(-c2ccccc2)nnc1C(F)(F)F	inactive
Cc1cc(NCCN2CCOCC2)n2ncc(-c3ccccc3)c2n1	inactive
COc1cc(C2SCC(=O)N2c2nnc(C34CC5CC(CC(C5)C3)C4)s2)cc(OC)c1OC (centres undefined)	inactive
N#CCC1c2ccccc2CCN1C(=O)Nc1ccc(Cl)cc1 (centres undefined)	inactive
CC1(C)CC(=O)C=C(Nc2ccc(Br)cn2)C1	inactive
COCCNC(=O)CSCc1c(F)cccc1Cl	inactive
Cc1ccc(C(=O)Oc2cccc(NC(=O)c3cccs3)c2)cc1S(=O)(=O)N1CCOCC1	inactive
NC(=O)c1ccccc1N=Cc1ccccn1	inactive

SMILES	outcome
Cc1cc(C)cc(NC(=O)CSc2nc3c(c(=O)[nH]2)CN(Cc2ccc(F)cc2)CC3)c1	inactive
COC(=O)C1(O)CC(C(C)C)=NN1C(=O)c1ccc(Cl)cc1 (centres undefined)	inactive
Cc1cccc(CN(C)C)c1OC(=O)N(C)C	inactive
Cc1ccc(/C=C2\SC(=S)N(Cc3ccccc3)C2=O)o1	inactive
COc1ccc(NC2=Nc3cccc4cccc2c34)cc1	inactive
Oc1cccc2ccc[n+](CC(O)Cn3c4ccccc4c4ccccc43)c12 (centres undefined)	inactive
O=C(CSc1ncnc2ccccc12)Nc1cc(S(=O)(=O)N2CCCCC2)ccc1Cl	inactive
COc1ccc(NS(=O)(=O)c2cc(C)ccc2NC(=O)c2cc(C)oc2C)cc1	inactive
COc1ccc(C)cc1C(=O)CCC(=O)Nc1ccccc1N1CCOCC1	inactive
CCCOc1ccc(C(=O)CCC(=O)OCC(=O)N2CC(=O)Nc3ccccc32)cc1	inactive
CCn1cc(C(=O)NCc2ccncc2)c(=O)c2cc(F)c(N3CCN(C(=O)c4ccco4)CC3)cc21	inactive
O=C(CN1CCC(NC(=O)c2cccc(F)c2)CC1)NCc1ccccc1F	inactive
CCCOc1ccc(C(=O)N2CCCC2C(=O)O)cc1 (centres undefined)	inactive
O=C(Nc1nc(-c2ccncc2)cs1)C1c2ccccc2Oc2ccccc21	inactive
O=C1c2[nH]nc(-c3ccccc3O)c2C(c2ccc(F)cc2)N1Cc1ccco1 (centres undefined)	inactive
CCCCNC(=O)OC1CCS(=O)(=O)C1 (centres undefined)	inactive
COC(=O)c1ccccc1NC(=O)NCc1ccc2c(c1)OCO2	inactive
O=C(CN1CCCCCC1)Nc1cccc(Br)c1	inactive
C=CCSc1nnc(-c2ccc(Cl)cc2Cl)o1	inactive
CCCCCOc1ccc(NC(=O)C(=O)NCCC2=CCCCC2)cc1	inactive
Cc1ccc(OCC(=O)N2CCN(S(=O)(=O)c3ccccc3)CC2)c([N+](=O)[O-])n1	inactive
Cc1nc(CC(=O)c2ccc(O)cc2O)cs1	inactive
CCc1c(C)c2cc(Cl)c(O)c(CN3CCCCC3)c2oc1=O	inactive

SMILES	outcome
Cc1onc(-c2c(F)cccc2Cl)c1C(=O)Nc1cccc(Cn2cccn2)c1	inactive
NC(CSC12CC3CC(CC(C3)C1)C2)C(=O)O (centres undefined)	inactive
Cn1c(CN2CCCCC2)nc2cc(NS(=O)(=O)c3ccc(Cl)cc3)ccc21	inactive
COc1ccc2c(c1)[nH]c1c(N3CCN(Cc4ccc5c(c4)OCO5)CC3)ncnc12	inactive
O=C(NCCNc1ccc([N+](=O)[O-])cc1C(F)(F)F)c1ccc(F)cc1	inactive
COCCNS(=O)(=O)c1cccn1-c1ncc(C(F)(F)F)cc1Cl	inactive
CCCCn1c(SCC(=O)Nc2nnc(CC)s2)nc2c1c(=O)n(C)c(=O)n2C	inactive
CCn1nc(C(=O)NCc2ccco2)c(Cl)c1Cl	inactive
Cc1cccc(C(=O)NC(=S)Nc2ccc(N3CCOCC3)cc2)c1	inactive
CCOC(=O)CSc1n[nH]c(NC(=O)c2cccc(C)c2)n1	inactive
Cc1cc(C)c2nc(NNC(=O)c3ccc(S(=O)(=O)N4CCc5ccccc5C4)cc3)sc2c1	inactive
O=C(O)CCCCCN1C(=O)c2ccc(C(=O)O)cc2C1=O	inactive
O=C(/C=C/c1ccccc1Cl)c1ccccc(=O)c1O	inactive
Cc1ccc(NC(=O)c2ccccc2)s1	inactive
CC1=C(C(=O)Nc2cccnc2)C(c2ccccn2)n2nnnc2N1 (centres undefined)	inactive
Cc1cccnc1NC(=O)CCCN1C(=O)c2ccccc2C1=O	inactive
CC(=O)c1cccc(NC(=O)Nc2cccs2)c1	inactive
CC1(C)CC(=O)C=C(Nc2ccccc2NC(=O)c2cnccn2)C1	inactive
COc1ccc(N2CCN(C(=O)Nc3ccc(S(=O)(=O)N(C)C)cc3)CC2)cc1	inactive
Cc1ccc(S(=O)(=O)N(CC(=O)N=Nc2c(O)[nH]c3ccccc23)c2ccc(C)c(C)c2)cc1	inactive
NC(N)=Nc1nc(C2COc3ccccc3O2)cs1 (centres undefined)	inactive
O=C(CSCc1nc2ccccc2[nH]1)Nc1ccc2ccccc2c1	inactive
COc1cc(CNCc2ccccn2)ccc1OCC(=O)NC(C)(C)C	inactive

SMILES	outcome
O=S(=O)(/N=C(/Nc1cccc2ccccc12)c1ccccc1)c1cccs1	inactive
FC(F)(F)COc1nc(OCC(F)(F)F)nc(N2CCN(c3ccccc3)CC2)n1	inactive
COc1cccc(C2CC(=O)Nc3cc(OC)c(OC)c(OC)c32)c1OC (centres undefined)	inactive
COCCn1c(-c2ccccc2F)n[nH]c1=S	inactive
COc1ccc(C(=O)NCCC2=CCCCC2)cc1OC	inactive
C1=C(CCNc2ncnc3c2[nH]c2ccccc23)CCCC1	inactive
O=C(NC1CCCCC1)n1c(=O)oc2ccc(Cl)cc21	inactive
COc1ccc(C2C(C(=O)c3cccs3)=C(O)C(=O)N2c2nnc(C)s2)cc1OC (centres undefined)	inactive
Nc1ccc2c(c1)C(=O)N(CC1CCCO1)C2=O (centres undefined)	inactive
CCOC(=O)c1cnc2ccccc2c1Nc1ccc2c(c1)OCCO2	inactive
Cc1cccc(N2CCc3c2nc2ccccc2c3N)c1	inactive
CCc1ccc(Nc2nc(N)nc(CSc3nc4ccccc4s3)n2)cc1	inactive
Oc1cccc(Nc2c3ccccc3nc3ccccc23)c1	inactive
CCOc1ccc(Nc2nc(NCCN3CCOCC3)nc(OC)n2)cc1	inactive
Cc1cccc(Nc2c3c(nc4ccccc24)CCC3)c1	inactive
c1ccc(CNc2c3c(nc4ccccc24)CCC3)cc1	inactive
Cc1cccc(Nc2nc(N)nc(CN3CCN(c4ccccc4)CC3)n2)c1	inactive
CC1(C)CC(=O)C(C=Nc2ccc(Cl)cn2)=C(O)C1	inactive
Cc1cc(C)n(-c2ccc(C(=O)OCC(=O)Nc3ccc([N+](=O)[O-])cc3)cc2)n1	inactive
O=C(NCCc1ccc(Cl)cc1)/C(=C/c1cccnc1)NC(=O)c1ccccc1	inactive
S=C(NCc1cccnc1)Nc1cccc(Cl)c1	inactive
CCOc1ccc(S(=O)(=O)Nc2ccc(C(=O)N/N=C/c3c(C)nn(-c4ccccc4)c3N3CCCC3)cc2)cc1	inactive
